22 compounds from PubChem BioAssay (Tox21) can be followed below.

Inconclusive results are not listed. Where a call stands in place of a potency, no number is given. A number with no mark means an inactive call. Active and inactive are the calls of the source. The call rests on the fitted dose curve; in most records, active means well fitted inhibition curve with a large enough effect in the repeat runs; inconclusive means weak or mixed curves; inactive means no such curve, though single readings can be large or run the other way.
Potency means the concentration at half of the fitted maximal effect.

This assay is described as follows: qHTS assay to identify small molecule antagonists of the estrogen related receptor (ERR) signaling pathway from Tox21 library (AID 1224848). Further: nearly all actives have a fitted effect of over 50% in size. To be noted: ERR reporter cell line, luciferase antagonist mode, 18 h; series mostly up to 92.4 µM. The method, boiled down:
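Antagonist-mode screen of the Tox21 10K library in an NTP-provided ERR reporter cell line; 18 h compound exposure at 37 C, luminescence measured with ONE-Glo.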
(In general: Quantitative high-throughput screening tests each substance at several concentrations.)
In the case of `CNC(=O)N(c1ccccc1)c1ccccc1`, the Potency entry is “inactive”. On to `CC1(C)C(=O)N(Br)C(=O)N1Cl`, for which the Potency result is “inactive”. On to `CCCCCCCCSCCO`, for which the Potency result is “inactive”.

For the compound `CC#N`, the Potency result is “inactive”.

In the case of `NC(=O)Nc1ccc(Cl)cc1`, the Potency result was “inactive”.

`OC/C(Br)=C(\Br)CO`: the Potency entry was “inactive”.

`CC1=CC(=O)CC(C)(C)C1(O)/C=C/C(C)=C\C(=O)O` (configuration not stated): the Potency result was “inactive”. `CCCCC(CC)CNCC(CC)CCCC` (configuration not stated): the Potency result was “inactive”. On the same count and under the same terms, the result for `O=C(CCC1CCN(Cc2ccccc2)CC1)c1ccc2c(c1)NCCCC2` reads 18.8 µM (active); that for `CC(=O)OCC(=O)[C@H]1CC[C@H]2[C@@H]3CCC4=CC(=O)CC[C@]4(C)[C@H]3CC[C@]12C`, 21.1 µM (active). With `COC(=O)c1cc(Cl)ccc1NS(=O)(=O)C(F)(F)F`, the Potency entry was “inactive”. In the case of `CC(=O)CC(c1ccc([N+](=O)[O-])cc1)c1c(O)c2ccccc2oc1=O` (configuration not stated), the Potency result was “inactive”. For the compound `CCOC(=O)c1ccccc1OC`, the Potency result is “inactive”. On to `c1cnc2c(n1)CCCC2`, for which the Potency entry was “inactive”. As to `CO[C@H]1O[C@H](CO)[C@@H](O)[C@H](O)[C@H]1O`, the Potency entry is “inactive”. Regarding `O=C(/C=C/c1ccccc1)OCCCc1ccccc1`, the Potency result was “inactive”. `C=CCCCCCCCCCCCCCCCC`: the activity, negative = inhibition was 6.89% [at 8.39 µM]. On to `NC(=O)N(O)[C@@H]1C=C[C@H](Oc2cccc(Oc3ccc(F)cc3)c2)C1`, for which the Potency entry is “inactive”. Consider `CC1CC(O)CC(C)(C)C1` (configuration not stated), for which the Potency entry is “inactive”.

`N#C[C@@H]1C[C@@H]2C[C@@H]2N1C(=O)[C@@H](N)C12CC3CC(CC(O)(C3)C1)C2`: the Potency entry is “inactive”. Consider `O=Cc1c(Cl)cccc1Cl`, for which the Potency entry is “inactive”. Consider `CC1(C)O[C@@H]2C[C@H]3[C@@H]4CCC5=CC(=O)C=C[C@]5(C)[C@H]4[C@@H](O)C[C@]3(C)[C@]2(C(=O)CO)O1`, for which the Potency entry is “inactive”.
